This is an account of results in PubChem BioAssay (Tox21).

Assay [1] deals with Luciferin 4-monooxygenase (Photinus pyralis) (UniProt P08659). In words: qHTS assay to identify small molecule inhibitors of firefly luciferase (AID 1224835). Also: nearly all actives have a fitted effect of over 25% in size. Also: potency is read from the fitted curve at half-maximal effect. The procedure, abridged: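 Quantitative HTS format; KM concentrations of both substrates. Purified P. pyralis FLuc activity quantified from luminescence images.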
Chain of Luciferin 4-monooxygenase (Photinus pyralis) (P08659 whole entry, looked up): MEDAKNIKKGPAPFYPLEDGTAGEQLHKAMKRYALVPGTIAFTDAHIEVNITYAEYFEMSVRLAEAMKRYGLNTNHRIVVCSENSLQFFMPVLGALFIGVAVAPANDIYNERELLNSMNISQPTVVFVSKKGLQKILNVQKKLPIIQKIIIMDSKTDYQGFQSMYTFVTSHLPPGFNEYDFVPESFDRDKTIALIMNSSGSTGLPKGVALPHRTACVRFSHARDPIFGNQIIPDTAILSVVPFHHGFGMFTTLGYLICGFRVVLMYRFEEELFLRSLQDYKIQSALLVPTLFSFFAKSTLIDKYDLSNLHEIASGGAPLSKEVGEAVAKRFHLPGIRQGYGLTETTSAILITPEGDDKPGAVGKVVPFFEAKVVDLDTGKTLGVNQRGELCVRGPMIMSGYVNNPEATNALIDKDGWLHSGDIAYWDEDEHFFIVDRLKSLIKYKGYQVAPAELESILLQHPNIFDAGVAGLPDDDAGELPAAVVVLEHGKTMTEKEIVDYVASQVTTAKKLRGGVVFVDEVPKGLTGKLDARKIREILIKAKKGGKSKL
(qHTS replaces the single test concentration by a dilution series.)

Assay [2] is described as follows: qHTS assay to identify small molecule agonists of the constitutive androstane receptor (CAR) signaling pathway - cell viability counter screen (AID 1224836). Also: % is scaled to controls: 0 for no effect and ±100 for the full control effect; nearly all actives have a fitted effect of over 45% in size. The procedure, abridged:
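Compound titrations (15 concentrations) went onto HepG2-CYP2B6-hCAR cells 4 h after seeding, alongside PK11195 at a final 0.75 uM; a 23 h, 37 C/5% CO2 incubation preceded CellTiter-Fluor viability measurement.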

Assay [3] is described as follows: qHTS assay to identify small molecule antagonists of the constitutive androstane receptor (CAR) signaling pathway - cell viability counter screen (AID 1224837). Also: % is scaled to controls: 0 for no effect and ±100 for the full control effect; nearly all actives have a fitted effect of over 45% in size. The procedure, abridged:
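Read-out: CellTiter-Fluor fluorescence after 23 hr at 37 C/5% CO2. Cells: HepG2 double-stable for hCAR and CYP2B6-2.2kb. Compounds tested at 15 concentrations in the presence of CITCO, final concentration 50 nM.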

Assay [4] has as its target Nuclear receptor subfamily 1 group I member 3 (Homo sapiens) (UniProt Q14994). In words: qHTS assay to identify small molecule antagonists of the constitutive androstane receptor (CAR) signaling pathway (AID 1224838).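 Also: HepG2 cells stably expressing hCAR with CYP2B6 luciferase reporter stimulated by CITCO; % is scaled to controls: 0 for no effect and ±100 for the full control effect; nearly all actives have a fitted effect of over 40% in size.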 Summed up:
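Read-out: ONE-Glo luciferase luminescence after 30 min at room temperature. HepG2-CYP2B6-hCAR double-stable cells, compounds in 15-point titration plus 50 nM CITCO final, 24 h at 37 C/5% CO2.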

For assay [5] the target is unchanged. In words: qHTS assay to identify small molecule agonists of the constitutive androstane receptor (CAR) signaling pathway (AID 1224839). Also: nearly all actives have a fitted effect of over 15% in size. Also: potency is read from the fitted curve at half-maximal effect.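 As to activation: HepG2 cells stably carrying human CAR and a CYP2B6 luciferase reporter; % is scaled to controls: 0 for no effect and ±100 for the full control effect.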 Summed up:
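In this screen, CAR-driven CYP2B6 promoter activity is measured by luminescence in HepG2-CYP2B6-hCAR cells after 24 h with test compounds and 0.75 uM PK11195 (final concentration).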

Assay [6] in a line: qHTS assay to identify small molecule antagonists of the estrogen related receptor signaling pathway with the pleiotropic PPARgamma coactivator (PGC) from Tox21 10K library - cell viability counter screen (AID 1224840; active = well fitted cell-killing curve with a large enough effect in the repeat runs, not every such curve was filed as active; also: % is scaled to controls: 0 for no effect and ±100 for the full control effect; nearly all actives have a fitted effect of over 40% in size). The procedure, abridged: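 Fluorescence read-out of CellTiter-Fluor viability reagent, added after cells had been exposed to compound in DMSO for 17.5 h at 37 C; 30 min development at 37 C/5% CO2. Cells: PGC/ERR line, 2,000/well.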

In assay [7] the target is Thyrotropin receptor (Homo sapiens) (UniProt P16473). In words: qHTS assay to identify small molecule agonists of the thyroid stimulating hormone receptor (TSHR) signaling pathway (AID 1224843; calls by dose curve; also: nearly all actives have a fitted effect of over 45% in size; also: potency is read from the fitted curve at half-maximal effect; as to activation: % is scaled to controls: 0 for no effect and ±100 for the full control effect). The procedure, abridged: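 Using 15 concentrations per compound in triplicate, cAMP production was monitored in TSHR-HEK293 cells after 30 min compound incubation at RT; HTRF reagents followed, with fluorescence intensity recorded after 1 h.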
Chain of Thyrotropin receptor (Homo sapiens) (P16473 whole entry, looked up): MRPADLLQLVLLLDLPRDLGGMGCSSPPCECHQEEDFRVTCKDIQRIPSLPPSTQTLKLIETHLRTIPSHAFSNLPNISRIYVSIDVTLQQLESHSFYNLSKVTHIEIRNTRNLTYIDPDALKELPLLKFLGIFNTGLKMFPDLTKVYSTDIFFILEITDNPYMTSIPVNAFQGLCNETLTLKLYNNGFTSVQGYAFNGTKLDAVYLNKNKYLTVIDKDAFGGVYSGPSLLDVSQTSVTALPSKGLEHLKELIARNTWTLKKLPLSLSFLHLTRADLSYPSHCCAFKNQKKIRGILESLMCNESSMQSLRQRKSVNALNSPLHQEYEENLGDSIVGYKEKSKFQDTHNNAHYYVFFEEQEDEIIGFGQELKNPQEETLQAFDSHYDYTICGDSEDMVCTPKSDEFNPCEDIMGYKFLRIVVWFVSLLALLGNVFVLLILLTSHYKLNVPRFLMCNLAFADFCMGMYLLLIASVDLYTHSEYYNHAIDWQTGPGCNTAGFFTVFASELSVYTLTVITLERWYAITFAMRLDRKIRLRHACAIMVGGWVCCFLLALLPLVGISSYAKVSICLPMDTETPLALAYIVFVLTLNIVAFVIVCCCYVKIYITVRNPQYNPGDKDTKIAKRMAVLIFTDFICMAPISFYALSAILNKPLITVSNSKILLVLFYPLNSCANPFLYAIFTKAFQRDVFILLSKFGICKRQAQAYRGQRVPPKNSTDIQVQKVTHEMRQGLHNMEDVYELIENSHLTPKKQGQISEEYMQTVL

Assay [8] can be described thus: qHTS assay to identify small molecule agonists of the hypoxia (HIF-1) signaling pathway - cell viability counter screen (AID 1224844; calls by dose curve; also: % is scaled to controls: 0 for no effect and ±100 for the full control effect; nearly all actives have a fitted effect of over 50% in size). Summed up: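 CellTiter-Glo luminescence read-out, 30 min RT, taken in the same wells as the beta-lactamase HRE reporter assay; HRE-bla ME-180 cells, 0.5% dialyzed FBS, 17 hr compound treatment at 37C, 5% CO2.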
Assay [9] is described as follows: qHTS assay to identify small molecule agonists of H2AX (AID 1224845; active = well fitted activation curve with a large enough effect in the signal ratio in the repeat runs, not every such curve was filed as active; the % refers to the signal ratio; also: % is scaled to controls: 0 for no effect and ±100 for the full control effect). The procedure, abridged: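 Wild-type CHO-K1 cells plated overnight, then exposed 3 hr at 37C to compounds at 15 concentrations (0.76% DMSO). Lysed, then HTRF anti-pH2AX(S139)-cryptate/anti-H2AX-d2 detection after 24 hr at room temperature; emissions 665 and 620 nm.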
Assay [10] is described as follows: qHTS assay to identify small molecule agonists of the hypoxia (HIF-1) signaling pathway (AID 1224846; active = well fitted activation curve with a large enough effect in the signal ratio in the repeat runs, not every such curve was filed as active; the % refers to the signal ratio; also: % is scaled to controls: 0 for no effect and ±100 for the full control effect). The procedure, abridged: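 Beta-lactamase FRET read-out (CCF4-AM substrate) from ME-180 cells carrying an HRE-driven bla reporter, after 17 hrs compound exposure at 37C/5% CO2. Cells were seeded at 2,000 per well in 0.5% dialyzed FBS medium and preincubated 5 hrs.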

Assay [11] in a line: qHTS assay to identify small molecule agonists of H2AX - cell viability counter screen (AID 1224847; calls by dose curve; also: top concentration of the series differs between compounds; % is scaled to controls: 0 for no effect and ±100 for the full control effect; nearly all actives have a fitted effect of over 30% in size). The procedure, abridged:
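Read-out: CellTiter-Glo luminescence, 30 min RT. Cells: wild-type CHO-K1, 1000/well, 10% FBS, plated overnight at 37C. Treatment: 15 concentrations, 3 hr, 37C, 0.76% DMSO.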

Assay [12] in a line: qHTS assay to identify small molecule antagonists of the estrogen related receptor (ERR) signaling pathway from Tox21 library (AID 1224848). Also: potency is read from the fitted curve at half-maximal effect; nearly all actives have a fitted effect of over 50% in size. Summed up: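 Tox21 10K compounds in DMSO tested for ERR pathway antagonism in NTP's ERR cell line; 18 h, 37 C exposure; ONE-Glo luminescence.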
Assay [13] in a line: qHTS assay to identify small molecule agonists of the estrogen related receptor (ERR) signaling pathway from Tox21 library (AID 1224849; calls by dose curve; also: % is scaled to controls: 0 for no effect and ±100 for the full control effect; nearly all actives have a fitted effect of over 15% in size). To be noted: ERR reporter cell line, ONE-Glo luciferase, 18 h; at 92.4 µM (top of the series) unless noted. Summed up:
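Luminescence readout (ONE-Glo, 30 min RT) after 18 h compound exposure at 37 C of NTP-supplied ERR reporter cells; cells were plated 6 h before compound addition by pin tool.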

A short description of assay [14]: qHTS RealTime-Glo MT Cell Viability Assay in HepG2 cells - 24 hour (AID 1224867). Also: % is scaled to controls: 0 for no effect and ±100 for the full control effect; nearly all actives have a fitted effect of over 50% in size. The procedure, abridged: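 Compound treatment began 5 h after plating HepG2 cells (600/well) with NanoLuc luciferase and prosubstrate. Plates stayed at 37 C for 40 h; luminescence was captured at six time points, 0 h through 40 h.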
Assay [15] in a line: A CellTox Green Cytotoxicity Assay to monitor cytotoxicity in HEK293 cells - 0 hour (AID 1224869). Also: % is scaled to controls: 0 for no effect and ±100 for the full control effect; nearly all actives have a fitted effect of over 50% in size. The procedure, abridged:
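Read-out: fluorescence of a cell-impermeant cyanine dye staining DNA of dead cells, proportional to cytotoxicity. HEK293, 600 cells/well with reagent, compound (23 nL DMSO) added after 5 h; reads at 0, 8, 16, 24, 32, 40 h.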

The nature of assay [16]: qHTS assay to identify small molecule antagonists of the estrogen related receptor signaling pathway with the pleiotropic PPARgamma coactivator (PGC) from Tox21 10K library (AID 1224841; call rule not given here; also: potency is read from the fitted curve at half-maximal effect). The procedure, abridged:
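Luminescence read-out (One-Glo luciferase reagent, 30 min at room temperature) from PGC/ERR cells exposed to DMSO-dissolved test compounds for 18 h at 37 C; cells, 2,000 per well, had been preincubated 6 h before compound transfer.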

Assay [17] is described as follows: qHTS assay to identify small molecule agonists of the estrogen related receptor signaling pathway with the pleiotropic PPARgamma coactivator (PGC) from Tox21 10K library (AID 1224842). Also: % is scaled to controls: 0 for no effect and ±100 for the full control effect; nearly all actives have a fitted effect of over 15% in size. The procedure, abridged: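 PGC/ERR reporter cells (NTP line) were seeded 2,000 per well, rested 6 h at 37 C/5% CO2, then pin-dosed with compounds in DMSO for 18 h at 37 C; luciferase read by One-Glo luminescence after 30 min at room temperature.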

Assay [18] can be described thus: qHTS RealTime-Glo MT Cell Viability Assay in HEK293 cells - 32 hour (AID 1224868). Also: nearly all actives have a fitted effect of over 50% in size. Also: potency is read from the fitted curve at half-maximal effect. The procedure, abridged: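 Quantitative high-throughput screen of the Tox21 10K library in HEK293: cells and RealTime-Glo reagents plated together, compound added at 5 h, luminescence monitored through 40 h at 37 C.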

A number with no mark means an inactive call. Records with an inconclusive call do not appear. Activity calls are given as the source filed them. Unless noted, calls follow the shape of the dose curve; as a rule, active = well fitted curve in the direction sought with a large enough effect in the repeat runs; inconclusive = weak or mixed curves; inactive = no such curve, though single readings can be large; an effect the other way counts as inactive or inconclusive.

Chain of Nuclear receptor subfamily 1 group I member 3 (Homo sapiens) (Q14994 whole entry, looked up): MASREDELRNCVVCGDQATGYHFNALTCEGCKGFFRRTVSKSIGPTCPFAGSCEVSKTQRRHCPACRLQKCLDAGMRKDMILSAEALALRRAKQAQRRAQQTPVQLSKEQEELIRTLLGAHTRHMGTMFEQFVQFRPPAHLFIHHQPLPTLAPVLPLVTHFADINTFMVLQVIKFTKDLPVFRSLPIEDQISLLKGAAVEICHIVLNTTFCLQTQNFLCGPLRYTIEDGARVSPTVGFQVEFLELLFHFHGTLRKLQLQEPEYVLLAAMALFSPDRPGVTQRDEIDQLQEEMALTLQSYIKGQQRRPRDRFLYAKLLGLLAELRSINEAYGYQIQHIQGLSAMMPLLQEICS

With `COC(=O)C(C)N(C(=O)Cc1ccccc1)c1c(C)cccc1C` (stereo unspecified), the Potency entry in assay [1], in assay [2], in assay [3], in assay [4], in assay [6] and in assay [8] was “inactive” in each case. Also, the Potency result in [9], in assay [11], in assay [14] and in assay [15] was “inactive” each time. The Potency in [5] is 9.69 µM (active); in [7], 27.3 µM (active); in [12], 30.6 µM (active). Also, the outcome in assay [10] was inactive. For the same compound, in assay [13], the activity change, positive = activation was -38.3%.
As to `O=C1C(=O)c2cccc3cccc1c23`, the Potency entry in assay [1], in [2], in assay [3], in assay [6], in assay [7] and in [11] was “inactive” throughout. In addition, the Potency result in assay [14] and in [15] was “inactive” each time. Besides, the Potency in assay [5] is 61.1 µM (active). In assay [10], the outcome was inactive.
On to `CCCCc1c(C)nc(NCC)nc1OS(=O)(=O)N(C)C`, for which the Potency result in assay [1], in assay [2], in assay [17], in assay [7], in assay [9] and in assay [14] was “inactive” each time. In addition, the Potency result in assay [15] is “inactive”. Also, the Potency is 21.7 µM (active) in [5], 48.6 µM (active) in [16], 30.6 µM (active) in assay [12] and 11 µM (active) in [18]. Further, the result in assay [10] was inactive. The activity change, positive = activation in [13] is -48.3%.
`O=C(Nc1ccccc1)Nc1cnns1`: the Potency entry in [4], in assay [6], in [16], in assay [17], in assay [7] and in assay [8] was “inactive” throughout. For the same compound, the Potency entry in assay [9], in [11], in assay [14] and in assay [15] was “inactive” in each case. The result in [10] was inactive. The activity change, positive = activation in assay [13] was -23.5%. Also, the Potency in assay [18] was 27.5 µM (active).
On to `COP(=O)(OC)O/C(=C/Cl)c1cc(Cl)c(Cl)cc1Cl`, for which the Potency result in assay [1], in assay [2], in assay [3], in assay [17], in assay [8] and in assay [9] was “inactive” in each case. Moreover, the Potency entry in assay [14] and in assay [15] was “inactive” throughout. In addition, the Potency was 8.13 µM (active) in [16] and 22.9 µM (active) in assay [12]. The activity change, positive = activation in [13] was -67.5%.
`O=Cc1ccc2c(c1)OCO2`: the Potency entry in [1], in assay [2], in assay [3], in assay [6], in assay [7] and in assay [9] was “inactive” each time. The Potency entry in assay [11], in assay [14], in assay [18] and in assay [15] was “inactive” in each case. Also, the outcome in assay [10] was inactive.
As to `CC(C)(C)C(O)C(Oc1ccc(Cl)cc1)n1cncn1` (stereo unspecified), the Potency entry in assay [1], in assay [3], in assay [4], in assay [6], in assay [9] and in assay [11] was “inactive” each time. Also, the Potency result in assay [14] and in assay [15] was “inactive” in each case. Moreover, the compound was classed as inactive in [10]. Besides, the Potency in assay [18] is 12.3 µM (active).
For the compound `O=C(NCc1cccnc1)Nc1ccc([N+](=O)[O-])cc1`, the Potency result in assay [1], in assay [2], in [3], in assay [7], in assay [8] and in assay [9] was “inactive” in each case. In addition, the Potency entry in assay [11], in assay [14] and in assay [15] was “inactive” each time. In addition, in assay [10], the result was inactive. Besides, in assay [18], the Potency is 49 µM (active).
With `CCCC(Cn1cncn1)c1ccc(Cl)cc1Cl` (stereo unspecified), the Potency result in assay [1], in assay [2], in assay [4], in [17], in assay [7] and in [9] was “inactive” throughout. The Potency entry in [14] and in assay [15] was “inactive” each time. The Potency is 61.1 µM (active) in assay [5], 30.6 µM (active) in assay [16], 30.6 µM (active) in [12] and 21.9 µM (active) in assay [18]. The compound was called inactive in [10]. Besides, in [13], the activity change, positive = activation was -61.7%.
For the compound `CS/C(C)=N/OC(=O)N(C)SN(C)C(=O)O/N=C(\C)SC`, the values for the Potency in assay [1] and in assay [18] were 31.7 µM (active) and 49 µM (active), respectively. Further, the Potency entry in assay [5], in assay [17], in assay [9] and in [15] was “inactive” in each case. In addition, the outcome in assay [10] was inactive. Also, the activity change, positive = activation in [13] is -68.2%.
